Only some compounds are listed: those with a hit (about 1.9% of all), similar ones and a draw of the others.
DSG3 Ab inh = blocks pemphigus antibody binding to human desmoglein-3; P32926; DSG3-coupled beads, scFv-anti-DSG3-GFP binding, flow cytometry; stronger effect = lower value; binding (percent of control), % at 10 µM; 0.48% of 310,000 active; AID 588358;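 active = binding more than 3 SD below its plate's average and above zero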;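 note: hits lower antibody fragment binding to DSG3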
NSD2 HMT inh = inhibitors of human histone methyltransferase NSD2. NSD2 peptide methylation, AlphaScreen, 120 min. inhibition, % at 12.5 µM. 0.54% of 310,000 active. AID 743445; in the data active = inhibition above about 50%
N-glyco inh = N-linked glycosylation inhibition; AID 588692; reporter increase, % at 12.5 µM; 0.23% of 360,000 active; D54 ERlucT glycosylation luciferase reporter, 24 h; percent of 100 nM tunicamycin response;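 active = mean luciferase reporter signal, scaled so untreated is 0 and the glycosylation-blocking control 100, at or above a set limit in every replicate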;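 note: luciferase carries N-glycosylation sites so blocking glycosylation raises the light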
ATG4B inhibitor = inhibitors of human ATG4B cysteine protease; Q9Y4P1; ATG4B cleavage of LC3-PLA2, NBD-HPC fluorescence, 1 h; inhibition, % at 8.33 µM; 0.51% of 340,000 active; in the data active = inhibition above about 40%
Target sequence (Q9Y4P1 whole entry, looked up): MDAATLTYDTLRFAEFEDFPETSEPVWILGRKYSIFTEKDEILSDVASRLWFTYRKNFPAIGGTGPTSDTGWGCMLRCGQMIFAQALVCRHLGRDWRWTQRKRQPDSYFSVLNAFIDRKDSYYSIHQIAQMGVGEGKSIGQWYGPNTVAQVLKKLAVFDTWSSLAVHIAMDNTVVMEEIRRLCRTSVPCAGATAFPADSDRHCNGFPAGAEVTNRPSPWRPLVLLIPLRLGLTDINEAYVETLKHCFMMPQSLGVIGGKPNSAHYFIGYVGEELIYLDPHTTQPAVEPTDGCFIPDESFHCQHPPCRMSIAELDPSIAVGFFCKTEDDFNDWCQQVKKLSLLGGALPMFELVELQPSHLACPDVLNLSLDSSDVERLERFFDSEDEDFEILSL
Vif imaging = HIV Vif inhibition; AID 602346; 0.35% of 340,000 active; HEK293T cells, Vif self-association by quenched fluorescence, imaging, 24 h; inhibition, % at 7.49 µM; in the data active = inhibition above about 50%, passing the limit was not always enough
CaV13 ICDI inh = Disruptors of the CACNA1D IQ motif to Ca2+-dependent inactivation inhibitor domain association, primary screening, Förster resonance energy transfer in intact living …; HEK cells, CFP/YFP FRET ICDI-IQ, plate reader, 10 min; percent FRET-ratio fall versus neutral wells; inhibition, % at 12.3 µM; 0.098% of 340,000 active;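 active = mean replicate inhibition of at least 30% and at least 1% of replicates passing that level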
Hits are given with their value.

How did COc1ccc(C(=O)CSC#N)cc1OC do in these assays?
DSG3 Ab inh: inactive; NSD2 HMT inh: inactive; N-glyco inh: 26; ATG4B inhibitor: inactive; Vif imaging: inactive; CaV13 ICDI inh: inactive

Results for Cc1cccc(-c2cc(C(=O)Nc3c(C)n(C)n(-c4ccccc4)c3=O)c3ccccc3n2)c1 ?
DSG3 Ab inh: inactive; NSD2 HMT inh: inactive; N-glyco inh: inactive; ATG4B inhibitor: inactive; Vif imaging: inactive

How did COc1ccc(NC(=O)Cn2nnc(C(=O)Nc3ccccc3C)c2N)cc1 do in these assays?
DSG3 Ab inh: inactive; NSD2 HMT inh: inactive; N-glyco inh: inactive; ATG4B inhibitor: inactive; Vif imaging: 53; CaV13 ICDI inh: inactive

How did C[C@H](CO)N1C[C@H](C)[C@@H](CN(C)Cc2ccccc2)OCc2cnnn2CCCC1=O do in these assays?
DSG3 Ab inh: 91; N-glyco inh: inactive; Vif imaging: inactive; CaV13 ICDI inh: inactive

How did CCN(CC)CC(=O)NN(Cc1ccccc1)c1ccccc1 do in these assays?
NSD2 HMT inh: inactive; N-glyco inh: inactive; ATG4B inhibitor: inactive; Vif imaging: inactive; CaV13 ICDI inh: inactive

How did COC(=O)c1ccc(CNC(=O)COC(=O)C23CC4CC(CC(C4)C2)C3)cc1 do in these assays?
DSG3 Ab inh: inactive; NSD2 HMT inh: inactive; N-glyco inh: inactive; ATG4B inhibitor: inactive; Vif imaging: inactive; CaV13 ICDI inh: inactive

How did CCOC(=O)c1c[nH]n(-c2ccccc2)c1=O do in these assays?
DSG3 Ab inh: inactive; NSD2 HMT inh: inactive; N-glyco inh: inactive; ATG4B inhibitor: inactive; Vif imaging: inactive; CaV13 ICDI inh: inactive

How did CCNC(=S)N/N=C/c1ccc(F)cc1 do in these assays?
NSD2 HMT inh: inactive; CaV13 ICDI inh: inactive

Results for COC(=O)C1=CN(CC2CCCO2)C=C(C(=O)OC)C1c1cccc(O)c1 (stereo not drawn) ?
N-glyco inh: inactive; ATG4B inhibitor: inactive; Vif imaging: inactive; CaV13 ICDI inh: 82.6

Results for C/C(=N\NC(=O)c1ccoc1C)c1cccc2ccccc12 ?
NSD2 HMT inh: inactive; N-glyco inh: inactive; ATG4B inhibitor: inactive; Vif imaging: inactive; CaV13 ICDI inh: inactive

What do the screens show for `O=C(Cc1ccc([N+](=O)[O-])cc1)NNC(=O)c1cccs1`?
NSD2 HMT inh: inactive; N-glyco inh: inactive; ATG4B inhibitor: inactive; Vif imaging: inactive; CaV13 ICDI inh: inactive

How did CCn1nc(C(=O)Nc2ccc(S(=O)(=O)Nc3nccs3)cc2)c2ccccc2c1=O do in these assays?
DSG3 Ab inh: inactive; NSD2 HMT inh: inactive; N-glyco inh: inactive; ATG4B inhibitor: inactive; Vif imaging: inactive; CaV13 ICDI inh: inactive

What do the screens show for `CC(C)N1CCc2c(sc(NC(=O)c3ccc4ccccc4c3)c2C(N)=O)C1`?
DSG3 Ab inh: inactive; NSD2 HMT inh: inactive; N-glyco inh: inactive; ATG4B inhibitor: inactive; Vif imaging: inactive

How did O=C1[C@@H]2Cc3c([nH]c4ccccc34)C(c3ccccc3)N2C(=O)CN1C1CC1 (stereo partly drawn) do in these assays?
DSG3 Ab inh: inactive; NSD2 HMT inh: inactive; N-glyco inh: inactive; ATG4B inhibitor: inactive; Vif imaging: inactive; CaV13 ICDI inh: inactive

What do the screens show for `O=C1C=C(O)c2c(O)cc(O)c(O)c2C1=O`?
DSG3 Ab inh: 79; N-glyco inh: inactive; ATG4B inhibitor: inactive; Vif imaging: inconclusive

What do the screens show for `N=c1oc2ccc3ccccc3c2cc1C(N)=S`?
DSG3 Ab inh: 80; NSD2 HMT inh: inactive; N-glyco inh: inactive; ATG4B inhibitor: inactive; Vif imaging: inactive; CaV13 ICDI inh: inactive

What do the screens show for `CCOC(=O)CSc1nnc(-c2ccccc2NC(=O)c2ccccc2)o1`?
DSG3 Ab inh: 69; NSD2 HMT inh: inactive; N-glyco inh: inactive; ATG4B inhibitor: inactive; CaV13 ICDI inh: inactive

What do the screens show for `CC(C)(C)NC(=O)Cc1ccc(S(=O)(=O)N2CCCC2)s1`?
DSG3 Ab inh: 75; NSD2 HMT inh: inactive; N-glyco inh: inactive; ATG4B inhibitor: inactive; Vif imaging: inactive

How did CCOC(=O)C1(CCOc2ccccc2)CCN(Cc2cnc(SC)nc2)CC1 do in these assays?
DSG3 Ab inh: inactive; NSD2 HMT inh: inactive; N-glyco inh: inactive; ATG4B inhibitor: inactive; Vif imaging: inactive; CaV13 ICDI inh: inactive

Screens (PubChem BioAssay)
